Source: PubChem BioAssay AID1851 (National Center for Advancing Translational Sciences (NCATS), 2009)
Screen size: about 16,000 compounds; about 4,000 (25%) were called active. Inconclusive results (about 26%) are left out. The call rests on the fitted dose curve; in most records, active means well fitted curve in the direction sought with a large enough effect; inconclusive means small, poorly fitted or top-dose-only effect, or effect the other way; inactive means no such curve, though single readings can be large or run the other way. Only a sample is shown.

The compounds below were run against Cytochrome P450 2C9 (Homo sapiens) (UniProt P11712) (assay: Cytochrome panel assay with activity outcomes). Conditions: recombinant CYP, pro-luciferin dealkylation, luminescence, p450-cyp2c9; series mostly up to 57.1 µM.
Cytochrome P450 2C9 (Homo sapiens), sequence (P11712 whole entry, looked up): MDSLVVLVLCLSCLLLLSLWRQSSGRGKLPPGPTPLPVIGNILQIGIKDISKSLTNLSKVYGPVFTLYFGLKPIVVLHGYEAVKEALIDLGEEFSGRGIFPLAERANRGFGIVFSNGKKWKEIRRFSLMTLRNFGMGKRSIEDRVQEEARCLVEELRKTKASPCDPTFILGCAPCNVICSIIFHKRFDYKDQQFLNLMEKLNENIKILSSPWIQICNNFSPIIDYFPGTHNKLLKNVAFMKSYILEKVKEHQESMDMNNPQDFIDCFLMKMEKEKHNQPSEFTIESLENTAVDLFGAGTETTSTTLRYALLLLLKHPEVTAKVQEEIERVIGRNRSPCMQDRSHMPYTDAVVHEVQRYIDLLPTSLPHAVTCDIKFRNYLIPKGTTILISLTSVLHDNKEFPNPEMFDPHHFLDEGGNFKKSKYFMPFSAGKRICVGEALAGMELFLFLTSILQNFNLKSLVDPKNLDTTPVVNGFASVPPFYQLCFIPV
On the % scale 0 is the no-effect control and ±100 the full control effect.

activity, negative = inhibition, inactive:
COC(=O)[C@]1(C)CCC(c2ccc(C)cc2)=C(CC(=O)O)C1 3.21% [at 11.4 µM]
Cc1cnc(CNc2cc(-c3ccccc3C)ncn2)cn1 -11.2% [at 2.29 µM]
O=C1CSC2(CCN(CCCN3c4ccccc4Sc4ccc(Cl)cc43)CC2)N1 4.61% [at 11.4 µM]
Cn1c(N)c(N=Nc2ccc(S(N)(=O)=O)cc2)c(=O)n(C)c1=O 5.29% [at 11.4 µM]
Cc1noc(C)c1-c1ccc2ncnc(N3CCC(C(=O)O)CC3)c2c1 14.5% [at 2.29 µM]
CC(C)=CCC/C(C)=C/CO/N=C1/C[C@@H](O)[C@@H](O)[C@@H]2[C@@H]3C(=O)N(Cc4ccccc4)C(=O)[C@H]3CC[C@@H]12 24.4% [at 11.4 µM]
O=C1C2=CC[C@H]3C(=O)N(c4cccc(Oc5ccccc5)c4)C(=O)[C@@H]3[C@@H]2[C@H](O)[C@@H]2O[C@H]12 4.88% [at 11.4 µM]
Cn1c(=O)c2[nH]c(/N=N\N3CCN(CCO)CC3)nc2n(C)c1=O 4.93% [at 11.4 µM]

AC50, inactive:
COc1ccc(-n2c(=O)c(CCc3ccccc3)nc3cnc(N4CCN(C)CC4)nc32)cc1
CO/N=C(\C(=O)N[C@@H]1C(=O)N2C(C(=O)O)=C(COC(C)=O)CS[C@@H]12)c1csc(N)n1
CN1CCCC2(CCN(S(=O)(=O)c3ccccc3)CC2)C1
CCN(C(=S)Nc1ccccc1F)C1CCCCC1
Cc1nc2cnc(N3CCN(C)CC3)nc2n(CCc2ccccc2)c1=O
CN(C(=O)C(Cl)Cl)c1ccc(OC(=O)c2ccco2)cc1
CN(C)c1ncc2nc(-c3ccccc3)c(=O)n(CCC#N)c2n1
COCC(=O)N1CCC2(CC1)CCN(c1ccccn1)CC2
CCC(=O)NNC(=O)CCC(=O)Nc1ccccc1
COC(=O)C1=C(CSc2nncn2C)NC(=O)NC1c1ccc(F)cc1 (stereo not given)

AC50, active:
CC1CCCC(C)N1C(=O)c1ccccc1Nc1ccc(SC(F)F)cc1 (stereo not given) 7.08 µM
Cc1ccc(-n2ccnc2SCC(=O)N(CC(C)C)C2CCS(=O)(=O)C2)c(C)c1 (stereo not given) 14.1 µM
Cc1ccc2nc(SCc3nc4c(cnn4-c4ccccc4)c(=O)[nH]3)[nH]c2c1 4.47 µM
O=C(O)c1ccccc1-c1ccccc1C(=O)Nc1ccc2c(c1)Cc1cc(F)ccc1-2 2.51 µM
Cc1cc2nc(CCN(C(=S)NCC(C)C)C3CCCC3)[nH]c2cc1C 7.94 µM
O=C(CCN1CCN(c2ccccc2F)CC1)Nc1ccccc1F 3.98 µM
C=C(C)c1cccc(C(C)(C)NC(=O)Nc2cc(C)ccc2OC)c1 10 µM
